Test results: PubChem BioAssay (EPA / NIEHS)
The source made the active and inactive calls. The calls were made as follows: active = hit-call score of the fitted dose curve at least 0.9, where 1 is the maximum; inactive = score below 0.9.

Target: Hypoxia-inducible factor 1-alpha (Homo sapiens) (UniProt Q16665)
Experiment: ATG_HIF1a_CIS: Attagene CIS-FACTORIAL HepG2 Assay for human Hypoxia Inducible Factor 1 (HIF1A) (AID 2282951)
Settings: HepG2 Attagene cis-factorial HIF1a reporter transcription; actives raise or lower the signal
Summary of the method: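 Endogenous-TF cis reporter readout, human HepG2 cells, 24 h incubation; mRNA detected via RT-PCR and capillary electrophoresis fluorescence; DMSO-normalised bidirectional fitting.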

Chain of Hypoxia-inducible factor 1-alpha (Homo sapiens) (Q16665 whole entry, looked up): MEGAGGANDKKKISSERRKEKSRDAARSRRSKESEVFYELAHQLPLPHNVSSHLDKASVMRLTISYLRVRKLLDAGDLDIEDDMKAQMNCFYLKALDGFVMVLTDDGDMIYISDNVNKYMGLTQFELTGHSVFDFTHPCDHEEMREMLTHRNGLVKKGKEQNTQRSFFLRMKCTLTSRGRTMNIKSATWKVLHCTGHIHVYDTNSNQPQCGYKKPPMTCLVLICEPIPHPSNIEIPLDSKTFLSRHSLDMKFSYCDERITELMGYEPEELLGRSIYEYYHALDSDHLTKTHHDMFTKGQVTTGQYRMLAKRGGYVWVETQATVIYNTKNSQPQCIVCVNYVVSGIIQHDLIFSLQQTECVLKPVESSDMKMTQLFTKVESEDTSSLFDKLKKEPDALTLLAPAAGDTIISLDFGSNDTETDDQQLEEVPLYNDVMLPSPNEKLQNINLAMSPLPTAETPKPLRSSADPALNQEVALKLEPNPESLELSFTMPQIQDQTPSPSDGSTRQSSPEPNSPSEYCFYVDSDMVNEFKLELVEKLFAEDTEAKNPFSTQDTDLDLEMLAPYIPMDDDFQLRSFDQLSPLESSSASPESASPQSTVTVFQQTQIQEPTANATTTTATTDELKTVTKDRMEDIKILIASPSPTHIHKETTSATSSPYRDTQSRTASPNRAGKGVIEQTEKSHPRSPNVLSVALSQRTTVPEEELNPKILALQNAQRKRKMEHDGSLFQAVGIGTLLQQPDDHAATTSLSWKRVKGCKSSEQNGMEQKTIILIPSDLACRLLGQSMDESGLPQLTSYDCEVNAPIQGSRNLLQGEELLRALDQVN

Structure (SMILES)	outcome	AC50
CCCCCCCCCCCCOCCO	inactive	
CC(C)=CCC/C(C)=C/COC=O	inactive	
CCC(=O)OCCC(C)CCC=C(C)C (centres undefined)	inactive	
CCCCCCCCCCN	inactive	
O=C1C(c2[nH]c3ccc(S(=O)(=O)O)cc3c2O)=Nc2ccc(S(=O)(=O)O)cc21	inactive	
CCCCOCCOCCOCCOCCO	inactive	
NCCCCCCN	inactive	
CC(C)(COC(=O)c1ccccc1)COC(=O)c1ccccc1		47.2 µM (active)
O=C(COc1ccc(Cl)cc1)N1CCN(Cc2ccc3c(c2)OCO3)CC1		19.8 µM (active)
O=CCCc1ccccc1	inactive	
CCCCCCCCC=O	inactive	
OCCCCCO	inactive	
C=C(C)C(=O)Nc1ccc(Cl)c(Cl)c1	inactive	
C=C(C)[C@@H]1CC[C@@H](C)C[C@@H]1O	inactive	
OC[C@H]1O[C@H](O[C@]2(CCl)O[C@H](CCl)[C@@H](O)[C@@H]2O)[C@H](O)[C@@H](O)[C@H]1Cl	inactive	
O=c1[nH]c(=O)n([C@H]2CCCO2)cc1F	inactive	
Cc1ccc(C=O)s1	inactive	
C=O	inactive	
O=C(O)c1cccc(C(F)(F)F)c1	inactive	

Structure (SMILES)	outcome	AC50
Fc1c(F)c(F)c(Br)c(F)c1F	inactive	
C=C(C)C1CCC(C)CC1O (centres undefined)	inactive	
O=S(=O)(O)NC1CCCCC1	inactive	
CCCCCCCCCCC(CO)CCCCCCCC (centres undefined)	inactive	
CO[Si](CCCn1c(=O)n(CCC[Si](OC)(OC)OC)c(=O)n(CCC[Si](OC)(OC)OC)c1=O)(OC)OC	inactive	
C=CCOc1nc(OCC=C)nc(OCC=C)n1	inactive	
C=C(C)C(=O)O[C@H]1C[C@@H]2CC[C@@]1(C)C2(C)C		73.3 µM (active)
Cc1ccc(S)cc1	inactive	
CCCCCCOC(=O)CCCCC	inactive	
Nc1ccc(S(N)(=O)=O)cc1	inactive	
CC(C)=CCO	inactive	
CCOc1ccccc1OCC	inactive	
CC(=O)C(=O)O		33.9 µM (active)
CC1(C)C(=O)N(Br)C(=O)N1Cl	inactive	
CCC(C)CCCC(C)(C)O (centres undefined)	inactive	
Clc1sc(Cl)c(Cl)c1Cl	inactive	
CC1(CO)CN(c2ccccc2)NC1=O (centres undefined)	inactive	
CCOC(=O)c1ccccc1OC	inactive	
CCCOCC(C)O (centres undefined)		24.8 µM (active)

Target: Hepatocyte nuclear factor 6 (Homo sapiens) (UniProt Q9UBC0)
Sequence (Q9UBC0 whole entry, looked up): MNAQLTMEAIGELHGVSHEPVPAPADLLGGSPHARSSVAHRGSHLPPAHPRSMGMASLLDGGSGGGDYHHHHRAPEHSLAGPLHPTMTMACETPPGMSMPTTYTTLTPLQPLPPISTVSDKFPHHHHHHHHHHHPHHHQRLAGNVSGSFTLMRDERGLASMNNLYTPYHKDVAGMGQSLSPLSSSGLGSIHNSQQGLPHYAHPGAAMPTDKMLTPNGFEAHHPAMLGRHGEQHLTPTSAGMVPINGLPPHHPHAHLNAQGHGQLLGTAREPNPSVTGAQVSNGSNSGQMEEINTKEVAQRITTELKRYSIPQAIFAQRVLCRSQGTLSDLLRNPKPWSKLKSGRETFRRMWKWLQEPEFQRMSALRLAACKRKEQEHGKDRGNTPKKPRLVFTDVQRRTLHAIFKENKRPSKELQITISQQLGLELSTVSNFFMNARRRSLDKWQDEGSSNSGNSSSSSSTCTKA
Experiment: ATG_HNF6_CIS: Attagene CIS-FACTORIAL HepG2 Assay for human Hepatocyte Nuclear Factor 6 (HNF6) (AID 2282952)
Settings: HepG2 Attagene cis-factorial HNF6 reporter transcription; actives raise or lower the signal
Summary of the method: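 HepG2 cells transiently transfected with cis-element-driven multiple reporter transcription units, dosed 24 h; reporter mRNA quantified by RT-PCR, FAM primer extension, HpaI digestion and capillary electrophoresis; bidirectional fit versus DMSO baseline.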

Structure (SMILES)	outcome	AC50
CCCCCCCCCCCCOCCO	inactive	
CC(C)=CCC/C(C)=C/COC=O	inactive	
CCC(=O)OCCC(C)CCC=C(C)C (centres undefined)	inactive	
CCCCCCCCCCN	inactive	
O=C1C(c2[nH]c3ccc(S(=O)(=O)O)cc3c2O)=Nc2ccc(S(=O)(=O)O)cc21	inactive	
CCCCOCCOCCOCCOCCO	inactive	
NCCCCCCN	inactive	
CC(C)(COC(=O)c1ccccc1)COC(=O)c1ccccc1	inactive	
O=C(COc1ccc(Cl)cc1)N1CCN(Cc2ccc3c(c2)OCO3)CC1	inactive	
O=CCCc1ccccc1	inactive	
CCCCCCCCC=O	inactive	
OCCCCCO	inactive	
C=C(C)C(=O)Nc1ccc(Cl)c(Cl)c1	inactive	
C=C(C)[C@@H]1CC[C@@H](C)C[C@@H]1O	inactive	
OC[C@H]1O[C@H](O[C@]2(CCl)O[C@H](CCl)[C@@H](O)[C@@H]2O)[C@H](O)[C@@H](O)[C@H]1Cl	inactive	
O=c1[nH]c(=O)n([C@H]2CCCO2)cc1F	inactive	
Cc1ccc(C=O)s1	inactive	
C=O	inactive	
O=C(O)c1cccc(C(F)(F)F)c1	inactive	

Structure (SMILES)	outcome	AC50
Fc1c(F)c(F)c(Br)c(F)c1F	inactive	
C=C(C)C1CCC(C)CC1O (centres undefined)	inactive	
O=S(=O)(O)NC1CCCCC1	inactive	
CCCCCCCCCCC(CO)CCCCCCCC (centres undefined)	inactive	
CO[Si](CCCn1c(=O)n(CCC[Si](OC)(OC)OC)c(=O)n(CCC[Si](OC)(OC)OC)c1=O)(OC)OC	inactive	
C=CCOc1nc(OCC=C)nc(OCC=C)n1	inactive	
C=C(C)C(=O)O[C@H]1C[C@@H]2CC[C@@]1(C)C2(C)C	inactive	
Cc1ccc(S)cc1		100 µM (active)
CCCCCCOC(=O)CCCCC	inactive	
Nc1ccc(S(N)(=O)=O)cc1	inactive	
CC(C)=CCO	inactive	
CCOc1ccccc1OCC	inactive	
CC(=O)C(=O)O	inactive	
CC1(C)C(=O)N(Br)C(=O)N1Cl	inactive	
CCC(C)CCCC(C)(C)O (centres undefined)	inactive	
Clc1sc(Cl)c(Cl)c1Cl	inactive	
CC1(CO)CN(c2ccccc2)NC1=O (centres undefined)	inactive	
CCOC(=O)c1ccccc1OC	inactive	
CCCOCC(C)O (centres undefined)	inactive	

Target: Heat shock factor protein 1 (Homo sapiens) (UniProt Q00613)
Sequence (Q00613 whole entry, looked up): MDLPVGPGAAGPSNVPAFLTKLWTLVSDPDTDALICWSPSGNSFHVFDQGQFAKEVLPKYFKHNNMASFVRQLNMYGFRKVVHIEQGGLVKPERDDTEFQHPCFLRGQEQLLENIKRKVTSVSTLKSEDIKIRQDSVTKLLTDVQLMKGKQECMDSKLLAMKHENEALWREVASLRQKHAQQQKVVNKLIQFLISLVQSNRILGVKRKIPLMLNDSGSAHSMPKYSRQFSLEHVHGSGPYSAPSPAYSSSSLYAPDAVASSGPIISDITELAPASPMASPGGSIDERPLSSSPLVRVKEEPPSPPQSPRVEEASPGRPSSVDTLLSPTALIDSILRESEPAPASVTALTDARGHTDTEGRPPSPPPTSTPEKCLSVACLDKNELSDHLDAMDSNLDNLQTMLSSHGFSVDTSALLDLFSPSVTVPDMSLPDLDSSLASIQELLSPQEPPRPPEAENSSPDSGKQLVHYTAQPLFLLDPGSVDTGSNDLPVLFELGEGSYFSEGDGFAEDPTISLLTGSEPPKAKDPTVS
Experiment: ATG_HSE_CIS: Attagene CIS-FACTORIAL HepG2 Assay for human Heat Shock Transcription Factor 1 (HSE) (AID 2282953)
Settings: HepG2 HSE cis-reporter, Attagene RNA transcription; actives raise or lower the signal
Summary of the method: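 Read-out: fluorescence of reporter-specific RT-PCR fragments separated by capillary electrophoresis. HepG2 carrying transfected cis-element reporter units; 24 h dosing; activity fitted in both directions relative to DMSO baseline.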

Structure (SMILES)	outcome	AC50
CCCCCCCCCCCCOCCO	inactive	
CC(C)=CCC/C(C)=C/COC=O	inactive	
CCC(=O)OCCC(C)CCC=C(C)C (centres undefined)	inactive	
CCCCCCCCCCN	inactive	
O=C1C(c2[nH]c3ccc(S(=O)(=O)O)cc3c2O)=Nc2ccc(S(=O)(=O)O)cc21	inactive	
CCCCOCCOCCOCCOCCO	inactive	
NCCCCCCN	inactive	
CC(C)(COC(=O)c1ccccc1)COC(=O)c1ccccc1	inactive	
O=C(COc1ccc(Cl)cc1)N1CCN(Cc2ccc3c(c2)OCO3)CC1		151 µM (active)
O=CCCc1ccccc1	inactive	
CCCCCCCCC=O	inactive	
OCCCCCO	inactive	
C=C(C)C(=O)Nc1ccc(Cl)c(Cl)c1	inactive	
C=C(C)[C@@H]1CC[C@@H](C)C[C@@H]1O	inactive	
OC[C@H]1O[C@H](O[C@]2(CCl)O[C@H](CCl)[C@@H](O)[C@@H]2O)[C@H](O)[C@@H](O)[C@H]1Cl	inactive	
O=c1[nH]c(=O)n([C@H]2CCCO2)cc1F	inactive	
Cc1ccc(C=O)s1	inactive	
C=O	inactive	
O=C(O)c1cccc(C(F)(F)F)c1	inactive	

Structure (SMILES)	outcome	AC50
Fc1c(F)c(F)c(Br)c(F)c1F	inactive	
C=C(C)C1CCC(C)CC1O (centres undefined)	inactive	
O=S(=O)(O)NC1CCCCC1	inactive	
CCCCCCCCCCC(CO)CCCCCCCC (centres undefined)	inactive	
CO[Si](CCCn1c(=O)n(CCC[Si](OC)(OC)OC)c(=O)n(CCC[Si](OC)(OC)OC)c1=O)(OC)OC	inactive	
C=CCOc1nc(OCC=C)nc(OCC=C)n1	inactive	
C=C(C)C(=O)O[C@H]1C[C@@H]2CC[C@@]1(C)C2(C)C	inactive	
Cc1ccc(S)cc1		161 µM (active)
CCCCCCOC(=O)CCCCC	inactive	
Nc1ccc(S(N)(=O)=O)cc1	inactive	
CC(C)=CCO	inactive	
CCOc1ccccc1OCC	inactive	
CC(=O)C(=O)O	inactive	
CC1(C)C(=O)N(Br)C(=O)N1Cl	inactive	
CCC(C)CCCC(C)(C)O (centres undefined)	inactive	
Clc1sc(Cl)c(Cl)c1Cl	inactive	
CC1(CO)CN(c2ccccc2)NC1=O (centres undefined)	inactive	
CCOC(=O)c1ccccc1OC	inactive	
CCCOCC(C)O (centres undefined)	inactive	
